Reference: PubChem BioAssay (NCATS)
“And” between values parts separate entries of the source, which are not always exact repeats. Equal values may be shown once. Inconclusive results are not listed. The source made the active and inactive calls. Unless noted, the call rests on the fitted dose curve; in most records, active means well fitted curve in the direction sought with a large enough effect; inconclusive means small, poorly fitted or top-dose-only effect, or another doubt; inactive means no such curve, though single readings can be large; an effect the other way counts as inactive or inconclusive.

Experiments:
[1] = Cell Viability - BJ (AID 421; calls by dose curve;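 further: potency means the concentration at half of the fitted maximal effect; cells exposed to compound for 40 hours at 37 °C before readout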); conditions: BJ fibroblast viability, qHTS
Summary of the method: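 Cytotoxicity as drop in intracellular ATP (CellTiter-Glo, 20 min RT) after 40 hr compound exposure of BJ fibroblasts at 37 °C. Titrations scaled between DMSO and 100 uM tamoxifen, Hill-fitted for AC50.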

[2] = Cell Viability - HepG2 (AID 433; calls by dose curve;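 further: potency means the concentration at half of the fitted maximal effect; potency for ATP loss meaning cytotoxicity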); conditions: qHTS
Summary of the method: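 Read-out is luciferase-based quantitation of cellular ATP as a measure of viable HepG2 cells after 40 h treatment at 37 °C. Signal decrease is scaled between DMSO-only and 100 uM tamoxifen controls, with AC50 fitted by the Hill equation.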

[3] = Cell Viability - MRC5 (AID 434; calls by dose curve;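 further: potency means the concentration at half of the fitted maximal effect; potency reflects cytotoxicity seen as loss of intracellular ATP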); conditions: MRC5 lung fibroblast viability, qHTS
Summary of the method: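 qHTS cytotoxicity in human lung fibroblast MRC5 cells; 40 hr treatment, 37 °C; cellular ATP by luciferase luminescence; DMSO = 0%, 100 uM tamoxifen = 100% inhibition; Hill-fit AC50.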

[4] = Cell Viability - NIH 3T3 (AID 541); conditions: NIH 3T3 cell viability, qHTS; activity change, negative = cytotoxicity: at 92.2 µM (top of the series);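 further: plate controls were DMSO alone for no effect and tamoxifen positive control for full effect; nearly all actives have a fitted effect of over 25% in size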
Summary of the method: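 Luminescent ATP signal (CellTiter-Glo) served as the viability read-out after NIH 3T3 cells were exposed to compounds over a concentration range for 40 hr at 37 °C. Hill-equation modelling of concentration-response data gave AC50.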

[5] = Cell Viability - HUV-EC-C (AID 542); conditions: HUV-EC-C endothelial cell viability, qHTS; series mostly up to 92.2 µM; further: on the % scale 0 is the no-effect control and ±100 the full control effect; nearly all actives have a fitted effect of over 35% in size
Summary of the method: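 qHTS cytotoxicity: HUV-EC-C, 1000 cells/well, 5 hr settle, compound 40 hr 37 °C, CellTiter-Glo, luminescence. AC50 via Hill equation.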

[6] = Cell Viability - H-4-II-E (AID 543); conditions: H-4-II-E rat hepatoma viability; series mostly up to 92.2 µM; further: on the % scale 0 is the no-effect control and ±100 the full control effect; nearly all actives have a fitted effect of over 35% in size
Summary of the method: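 Luminescent ATP signal (CellTiter-Glo) served as the viability read-out, with cytotoxicity seen as a concentration-dependent ATP drop. Cells were treated for 40 hours in complete medium. AC50 values derive from Hill-equation modelling.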

[7] = Cell Viability - SH-SY5Y (AID 544); conditions: SH-SY5Y neuroblastoma cell viability; viability change, negative = cytotoxic: at 92.2 µM (top of the series); further: nearly all actives have a fitted effect of over 55% in size
Summary of the method: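 Luminescent ATP read-out (CellTiter-Glo) measures loss of viable SH-SY5Y neuroblastoma cells after 40 hr compound exposure at 37 °C. AC50 values derive from standard Hill modelling of qHTS concentration-response data.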

[8] = Cell Viability - Renal Proximal Tubule (AID 545); conditions: renal proximal tubule cells viability; at 91.7 µM (top of the series), primary cells of rat origin unless noted; further: nearly all actives have a fitted effect of over 40% in size
Summary of the method: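 Luminescent ATP signal (CellTiter-Glo) served as the viability read-out after 40 hr compound exposure of freshly isolated rat proximal tubule cells at 37 °C. Concentration-dependent ATP loss was fitted with the Hill equation to give AC50.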

[9] = Cellular Toxicity (caspase-3) HepG2 (AID 654); conditions: HepG2 caspase-3 activation, luminescence, 0% = DMSO only, 100% = tamoxifen; series mostly up to 92.2 µM;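 further: cells exposed to compound for 16 hours before reading; 0% = DMSO alone and 100% = caspase signal from 100 µM tamoxifen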
Summary of the method: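 Cells plated 5 hr at 37 °C, compound added, incubated 16 hr at 37 °C. Caspase-Glo 3/7 reagent followed, 20 min at room temperature, then luminescence read. Activation scored as signal increase; AC50 from Hill fit.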

[10] = Cellular Toxicity (caspase-3) Jurkat (AID 655); conditions: Jurkat caspase-3 activation, luminescence, DMSO = 0%, tamoxifen = 100%; at 92.2 µM (top of the series);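 further: cells exposed to compound for 16 h at 37 °C before reading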
Summary of the method: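 5000 Jurkat cells/well; compound 16 hr, 37 °C; Caspase-Glo 3/7 added, 20 min RT; luminescence read. Norm: DMSO = 0%, tamoxifen 100 uM = 100%. AC50, Hill model.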

[11] = Cellular Toxicity (caspase-3) HUV-EC-C (AID 656); conditions: HUV-EC-C cells, caspase-3 activation (apoptosis), vehicle = 0, 100 µM tamoxifen = 100%; series mostly up to 92.2 µM
Summary of the method: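 qHTS; HUV-EC-C, 1000 cells/well; 5 hr settle, 16 hr cmpd, 37°C; Caspase-Glo 3/7, 20 min RT; luminescence. Norm: DMSO = 0%, tamoxifen 100 uM = 100%. Hill-fit AC50.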

[12] = Cellular Toxicity (caspase-3) SHSY5Y (AID 657); conditions: SH-SY5Y caspase-3 activation, DMSO zero, 10 µM staurosporine = 100%; series mostly up to 91.7 µM;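 further: cells exposed to compound for 16 hours at 37 °C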
Summary of the method: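 qHTS, SH-SY5Y, 1500 cells/well, 5 h pre-incubation 37 °C; compound 16 h 37 °C; Caspase-Glo 3/7 1 h RT; luminescence. Norm.: DMSO = 0, 10 uM staurosporine = 100%. Hill fit → AC50.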

[13] = Cellular Toxicity (caspase-3) BJ (AID 658); conditions: BJ fibroblasts, luminescence, normalized: DMSO 0%, staurosporine 100%; series mostly up to 91.7 µM
Summary of the method: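 Readout: Caspase-Glo 3/7 luminescence increase in BJ cells after 16 hr treatment at 37 °C. Staurosporine and tamoxifen served as positive controls; AC50 values came from Hill modelling of data normalized to DMSO and 10 uM staurosporine.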

[14] = Cellular Toxicity (caspase-3) MRC-5 (AID 659); conditions: MRC-5 cells, luminescence, normalized: DMSO 0%, 10 µM staurosporine 100%; series mostly up to 91.7 µM
Summary of the method: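 Concentration-dependent caspase 3/7 activation is measured in human normal lung fibroblasts (MRC-5) following 16-hour treatment. AC50 values come from standard Hill-equation modeling of luminescence normalized to DMSO and 10 uM staurosporine.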

[15] = Cellular Toxicity (caspase-3) SK-N-SH (AID 661); conditions: SK-N-SH caspase-3 activation, qHTS, DMSO as zero, staurosporine as full; series mostly up to 91.7 µM
Summary of the method: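 Human neuroblastoma SK-N-SH, 1500 cells/well, 5 hr pre-incubation, then compound 16 hr, 37 °C. Caspase-Glo 3/7 reagent, 1 hr RT, luminescence. Norm. to DMSO/10 uM staurosporine; Hill-fit AC50.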

[16] = Cellular Toxicity (caspase-3) H-4-II-E (AID 663); conditions: H-4-II-E rat hepatoma, scaled: DMSO 0%, 100 µM tamoxifen 100%; series mostly up to 92.2 µM;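 further: cells exposed to compound for 16 hr before readout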
Summary of the method: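 Apoptosis induction is scored as increased luminescence from caspase 3/7 substrate cleavage in rat hepatoma H-4-II-E cells exposed to compound for 16 hr. Activity is scaled between DMSO and 100 uM tamoxifen.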

[17] = Cellular Toxicity (caspase-3) Hek293 (AID 664); conditions: HEK293 caspase-3 activation, DMSO = 0%, 100 µM tamoxifen = 100%; series mostly up to 92.2 µM;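 further: cells exposed to compound for 16 h at 37 °C before readout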
Summary of the method: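 Cells plated, 5 hr at 37 °C; compounds added; 16 hr at 37 °C; Caspase-Glo 3/7 reagent, 20 min RT; luminescence read. Activation expressed relative to DMSO and 100 uM tamoxifen, AC50 by Hill model.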

[18] = Cellular Toxicity (caspase-3) Renal Proximal Tubule (AID 667); conditions: renal proximal tubule cells; at 91.7 µM (top of the series), primary cells freshly taken from rat, solvent-only wells 0%, staurosporine 100% unless noted;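 further: cells exposed to compound for 16 hours at 37 °C before detection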
Summary of the method: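 AC50 derived by standard Hill fit of concentration-response data, normalized between DMSO basal and 10 uM staurosporine as 100% stimulation. Cells: primary rat kidney proximal tubule, 16 h treatment at 37 °C.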

[19] = qHTS Assay for Identification of Small Molecule Inducers of Hypoxia Response (AID 2120; active means well fitted curve in the direction sought with a large enough effect in the signal ratio, with a control signal flat, not every such curve was filed as active; the % refers to the signal ratio; further: 0% is about no effect); conditions: hypoxia response reporter cells, beta-lactamase ratio readout; series mostly up to 104 µM
Summary of the method: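 ME-180 HRE-bla cells plated in Opti-MEM/0.5% dialyzed FBS, rested 4-5 h, then dosed with compound titrations by pin tool. After 17 h at 37 degrees C, CCF4 dye loaded 2.5 h at RT; 460/530 nm ratio gave %Activity and AC50.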

[20] = biological target: Peroxisome proliferator-activated receptor alpha (Homo sapiens) (UniProt Q07869); assay: qHTS assay for small molecule agonists of the peroxisome proliferator-activated receptor alpha (PPARalpha) signaling pathway (AID 651778); conditions: PathHunter PPARalpha complementation, chemiluminescence, 6 h; active compounds read high; further: % of control where 0% means no effect
Peroxisome proliferator-activated receptor alpha (Homo sapiens), sequence (Q07869 whole entry, looked up): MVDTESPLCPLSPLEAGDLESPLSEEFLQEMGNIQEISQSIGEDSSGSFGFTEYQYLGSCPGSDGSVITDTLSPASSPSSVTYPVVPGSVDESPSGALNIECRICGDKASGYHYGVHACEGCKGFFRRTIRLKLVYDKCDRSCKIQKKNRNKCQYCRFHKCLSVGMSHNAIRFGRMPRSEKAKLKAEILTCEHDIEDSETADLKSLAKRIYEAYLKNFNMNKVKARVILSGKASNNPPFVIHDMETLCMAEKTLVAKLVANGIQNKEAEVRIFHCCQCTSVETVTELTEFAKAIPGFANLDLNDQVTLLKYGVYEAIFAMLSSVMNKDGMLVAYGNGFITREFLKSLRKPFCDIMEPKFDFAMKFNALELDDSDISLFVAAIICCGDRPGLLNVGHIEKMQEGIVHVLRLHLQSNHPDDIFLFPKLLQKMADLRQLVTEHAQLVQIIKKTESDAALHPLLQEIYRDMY
Summary of the method: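 Chemiluminescence from complemented enzyme reported PPARalpha activation in cells after 6 hr of compound treatment at 37 C. The detection reagent was incubated for 60 min at room temperature, and compounds were scored as agonists.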

c1nc[nH]n1
inactive: Potency [1] > 92 µM | Potency [2] > 92 µM | Potency [3] > 92 µM | activity change, negative = cytotoxicity [4] -5.84% | Potency [5] | Potency [6] | Potency [7] | activity change, negative = cytotoxicity [8] -1.05% | outcome [9] | caspase-3 activation [10] 0.542% | outcome [11] | outcome [12] | outcome [13] | outcome [14] | outcome [15] | outcome [16] | outcome [17] | caspase-3 activation [18] 6.18% | outcome [19] | max response [20] 7.97%

OCC1CO1 (stereo not given)
inactive: Potency [1] > 92 µM | Potency [2] > 92 µM | Potency [3] > 92 µM | activity change, negative = cytotoxicity [4] -5.54% | Potency [5] | Potency [6] | Potency [7] | activity change, negative = cytotoxicity [8] 4.62% | outcome [9] | caspase-3 activation [10] 0.767% | outcome [11] | outcome [12] | outcome [13] | outcome [14] | outcome [15] | outcome [16] | outcome [17] | caspase-3 activation [18] 0.454% | outcome [19] | max response [20] -0.572% and -0.317%

Cc1cccc([N+](=O)[O-])c1
inactive: Potency [1] > 92 µM | Potency [2] > 92 µM | Potency [3] > 92 µM | activity change, negative = cytotoxicity [4] -17.5% | Potency [5] | Potency [6] | Potency [7] | activity change, negative = cytotoxicity [8] -7.28% | outcome [9] | caspase-3 activation [10] -1.23% | outcome [11] | outcome [12] | outcome [13] | outcome [14] | outcome [15] | outcome [16] | outcome [17] | caspase-3 activation [18] 5.52% | outcome [19] | max response [20] -3.99% and -0.65%

CCSC(=O)Cl
inactive: Potency [1] > 92 µM | Potency [2] > 92 µM | Potency [3] > 92 µM | activity change, negative = cytotoxicity [4] -9.03% | Potency [5] | Potency [6] | Potency [7] | activity change, negative = cytotoxicity [8] -4.42% | outcome [9] | caspase-3 activation [10] -0.54% | outcome [11] | outcome [12] | outcome [13] | outcome [14] | outcome [15] | outcome [16] | outcome [17] | caspase-3 activation [18] 8.48% | outcome [19] | max response [20] 0.356%
